# Values joined by “and” are separate entries in the source; they are usually repeats but may differ in a detail not shown here. Identical values can stand only once. The full ranking holds about 2,900 compounds; the median of “IRF Lucia reporter activity, fold change vs agonist alone” is about 0.9, and the highest 2% start at about 2.8. This excerpt belongs to a sample that is enriched for the highest values.
# What was measured:
# RAW-Dual [1] = assay: IRF Lucia reporter activity, fold change vs agonist alone; cytotoxicity flag (confluency mask): not cytotoxic; higher = enhanced IRF activity
# Method in brief: (§1)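 Supernatant from RAW-Dual macrophages was read after 20 hours for IRF by QuantiLuc luminescence and for NF-κB by QuantiBlue absorbance at 620 nm. The cells (50,000 cells/well in DMEM, 384-well plates, 37 °C, 5% CO2) had received 50 nL of library stock by pin tool and, 1 h later, a PRR agonist. Reporter activity is expressed relative to agonist-alone wells as fold change, and wells were flagged cytotoxic if IncuCyte confluency was under 70% of agonist controls in both mask sets.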
# RAW-Dual [2] = assay: IRF Lucia reporter activity, fold change vs agonist alone; higher = enhanced IRF activity; conditions: agonist: MPLA (TLR4) […]
# Method in brief: as §1
# RAW-Dual [3] = assay: IRF Lucia reporter activity, fold change vs agonist alone; cytotoxicity flag (confluency mask): cytotoxic (confluency <70% of control); higher = enhanced IRF activity
# Method in brief: as §1
# [4] = agonist: 3'3'-cGAMP (STING) 10 ug/mL
# [5] = library stock concentration (final ~1000-fold dilution): 10 mM water, cytotoxicity flag (confluency mask): not cytotoxic
# [6] = library stock concentration (final ~1000-fold dilution): 10 mM, cytotoxicity flag (confluency mask): not cytotoxic
# [7] = library stock concentration (final ~1000-fold dilution): 10 mM, cytotoxicity flag (confluency mask): cytotoxic (confluency <70% of control)
structure (smiles),measurement,setting,value
CCCC1CC(C(=O)NC(C(C)Cl)C2OC(SC)C(OP(=O)(O)O)C(O)C2O)N(C)C1 (configuration not stated) (library stock concentration (final ~1000-fold dilution): 10 mM water),IRF Lucia reporter activity,RAW-Dual [1]; [4],1.23
same,IRF Lucia reporter activity,RAW-Dual [1]; agonist: LPS (TLR4) 0.1 ug/mL,0.95
CCCC1CC(C(=O)NC(C(C)Cl)C2OC(SC)C(OP(=O)(O)O)C(O)C2O)N(C)C1 (configuration not stated),IRF Lucia reporter activity,RAW-Dual [2]; [5],1.42
COC(=O)C1=C(C)NC(C)=C(C(=O)OC)C1c1ccccc1[N+](=O)[O-] (library stock concentration (final ~1000-fold dilution): 10 mM),IRF Lucia reporter activity,RAW-Dual [1]; [4],0.606
same,IRF Lucia reporter activity,RAW-Dual [1]; agonist: LPS (TLR4) 0.1 ug/mL,0.554
CCCC(=O)OCOC(=O)C1=C(C)NC(C)=C(C(=O)OC)C1c1cccc(Cl)c1Cl (configuration not stated),IRF Lucia reporter activity,RAW-Dual [2]; [6],0.992
CCOC(=O)C1=C(C)NC(C)=C(C(=O)OC)C1c1cccc(Cl)c1Cl (configuration not stated),IRF Lucia reporter activity,RAW-Dual [2]; [6],1.08
COC(=O)C1=C(C)NC(C)=C(C(=O)OC)C1c1ccccc1[N+](=O)[O-],IRF Lucia reporter activity,RAW-Dual [2]; [6],0.406
CCOC(=O)C1=C(COCCN)NC(C)=C(C(=O)OC)C1c1ccccc1Cl (configuration not stated) (library stock concentration (final ~1000-fold dilution): 10 mM),IRF Lucia reporter activity,RAW-Dual [3]; [4],0.715 and 0.401
same,IRF Lucia reporter activity,RAW-Dual [3]; agonist: LPS (TLR4) 0.1 ug/mL,2.55 and 2.72
COC(=O)C1=C(C)NC(C)=C(C(=O)OCC(C)C)C1c1ccccc1[N+](=O)[O-] (configuration not stated),IRF Lucia reporter activity,RAW-Dual [2]; [6],0.508
CCCC(=O)OCOC(=O)C1=C(C)NC(C)=C(C(=O)OC)C1c1cccc(Cl)c1Cl (configuration not stated) (library stock concentration (final ~1000-fold dilution): 10 mM),IRF Lucia reporter activity,RAW-Dual [1]; [4],1.02
same,IRF Lucia reporter activity,RAW-Dual [1]; agonist: LPS (TLR4) 0.1 ug/mL,0.873
COC(=O)C1=C(C)NC(C)=C(C(=O)OCC(C)C)C1c1ccccc1[N+](=O)[O-] (configuration not stated) (library stock concentration (final ~1000-fold dilution): 10 mM),IRF Lucia reporter activity,RAW-Dual [1]; [4],0.585
same,IRF Lucia reporter activity,RAW-Dual [1]; agonist: LPS (TLR4) 0.1 ug/mL,0.872
CCOC(=O)C1=C(COCCN)NC(C)=C(C(=O)OC)C1c1ccccc1Cl.O=S(=O)(O)c1ccccc1 (configuration not stated),IRF Lucia reporter activity,RAW-Dual [2]; [7],3.36
CCOC(=O)C1=C(C)NC(C)=C(C(=O)OC)C1c1cccc(Cl)c1Cl (configuration not stated) (library stock concentration (final ~1000-fold dilution): 10 mM),IRF Lucia reporter activity,RAW-Dual [1]; [4],1.31
same,IRF Lucia reporter activity,RAW-Dual [1]; agonist: LPS (TLR4) 0.1 ug/mL,1.17
CCOC(=O)C1=C(COCCN)NC(C)=C(C(=O)OC)C1c1ccccc1Cl.O=S(=O)(O)c1ccccc1 (configuration not stated) (library stock concentration (final ~1000-fold dilution): 10 mM),IRF Lucia reporter activity,RAW-Dual [3]; [4],1.02
same,IRF Lucia reporter activity,RAW-Dual [3]; agonist: LPS (TLR4) 0.1 ug/mL,3.19
Cc1cccc(Nc2nc(NC3CCCCC3N)ncc2C(N)=O)c1.Cl.Cl (configuration not stated) (library stock concentration (final ~1000-fold dilution): 10 mM),IRF Lucia reporter activity,RAW-Dual [3]; [4],0.0182
same,IRF Lucia reporter activity,RAW-Dual [3]; agonist: LPS (TLR4) 0.1 ug/mL,0.0241
CS(=O)(=O)O.Cc1ccc(N(CC2=NCCN2)c2cccc(O)c2)cc1,IRF Lucia reporter activity,RAW-Dual [2]; [6],0.907
CS(=O)(=O)O.Cc1ccc(N(CC2=NCCN2)c2cccc(O)c2)cc1 (library stock concentration (final ~1000-fold dilution): 10 mM),IRF Lucia reporter activity,RAW-Dual [1]; [4],0.803
same,IRF Lucia reporter activity,RAW-Dual [1]; agonist: LPS (TLR4) 0.1 ug/mL,0.89
C[N+](C)(C)NCCC(=O)O,IRF Lucia reporter activity,RAW-Dual [2]; [5],1.25
C[N+](C)(C)NCCC(=O)O (library stock concentration (final ~1000-fold dilution): 10 mM water),IRF Lucia reporter activity,RAW-Dual [1]; [4],1.05
same,IRF Lucia reporter activity,RAW-Dual [1]; agonist: LPS (TLR4) 0.1 ug/mL,0.979
C[C@@H]1O[C@@H](O[C@H]2C(=O)c3c(O)cc(O)cc3O[C@@H]2c2ccc(O)cc2)[C@H](O)[C@H](O)[C@H]1O (library stock concentration (final ~1000-fold dilution): 10 mM),IRF Lucia reporter activity,RAW-Dual [1]; [4],0.228
same,IRF Lucia reporter activity,RAW-Dual [1]; agonist: LPS (TLR4) 0.1 ug/mL,1.17
COc1nc2ccc(Br)cc2cc1C(c1ccccc1)C(O)(CCN(C)C)c1cccc2ccccc12.O=C(O)/C=C/C(=O)O (configuration not stated),IRF Lucia reporter activity,RAW-Dual [2]; [6],0.751
COc1nc2ccc(Br)cc2cc1C(c1ccccc1)C(O)(CCN(C)C)c1cccc2ccccc12.O=C(O)/C=C/C(=O)O (configuration not stated) (library stock concentration (final ~1000-fold dilution): 10 mM),IRF Lucia reporter activity,RAW-Dual [1]; [4],0.888
same,IRF Lucia reporter activity,RAW-Dual [1]; agonist: LPS (TLR4) 0.1 ug/mL,0.812
Cc1cc(Nc2ccc(NC(=O)c3ccc(Nc4ccnc5ccccc45)cc3)cc2)nc(N)n1 (library stock concentration (final ~1000-fold dilution): 10 mM),IRF Lucia reporter activity,RAW-Dual [1]; [4],1.65
same,IRF Lucia reporter activity,RAW-Dual [1]; agonist: LPS (TLR4) 0.1 ug/mL,2.84
Cc1cc(Nc2ccc(NC(=O)c3ccc(Nc4ccnc5ccccc45)cc3)cc2)nc(N)n1,IRF Lucia reporter activity,RAW-Dual [2]; [6],3.15
CNCc1ccc(C)c(NC(=O)c2ccc(Nc3nc(-c4ccccc4)c4ccccc4n3)cc2)c1,IRF Lucia reporter activity,RAW-Dual [2]; [6],1.01
CC(=O)Nc1ccc(C(=O)Nc2ccccc2N)cc1,IRF Lucia reporter activity,RAW-Dual [2]; [6],0.418
CC(=O)Nc1ccc(C(=O)Nc2ccccc2N)cc1 (library stock concentration (final ~1000-fold dilution): 10 mM),IRF Lucia reporter activity,RAW-Dual [1]; [4],0.557
same,IRF Lucia reporter activity,RAW-Dual [1]; agonist: LPS (TLR4) 0.1 ug/mL,0.424
CNCc1ccc(C)c(NC(=O)c2ccc(Nc3nc(-c4ccccc4)c4ccccc4n3)cc2)c1 (library stock concentration (final ~1000-fold dilution): 10 mM),IRF Lucia reporter activity,RAW-Dual [1]; [4],0.995
same,IRF Lucia reporter activity,RAW-Dual [1]; agonist: LPS (TLR4) 0.1 ug/mL,1.04
CCN(CC)CCCC(C)Nc1c2ccc(Cl)cc2nc2ccc(OC)cc12.Cl.Cl (configuration not stated) (library stock concentration (final ~1000-fold dilution): 10 mM),IRF Lucia reporter activity,RAW-Dual [3]; [4],0.643
same,IRF Lucia reporter activity,RAW-Dual [3]; agonist: LPS (TLR4) 0.1 ug/mL,0.0599
CCN(CC)CCCC(C)Nc1c2ccc(Cl)cc2nc2ccc(OC)cc12.Cl.Cl (configuration not stated),IRF Lucia reporter activity,RAW-Dual [2]; [7],0.84
CC(=O)Oc1cc(C(F)(F)F)ccc1C(=O)O (library stock concentration (final ~1000-fold dilution): 10 mM),IRF Lucia reporter activity,RAW-Dual [1]; [4],1.03
same,IRF Lucia reporter activity,RAW-Dual [1]; agonist: LPS (TLR4) 0.1 ug/mL,0.337
CC(=O)Oc1cc(C(F)(F)F)ccc1C(=O)O,IRF Lucia reporter activity,RAW-Dual [2]; [6],1.04
Cc1oncc1C(=O)Nc1ccc(C(F)(F)F)cc1,IRF Lucia reporter activity,RAW-Dual [2]; [6],1.62
C/C(O)=C(\C#N)C(=O)Nc1ccc(C(F)(F)F)cc1 (library stock concentration (final ~1000-fold dilution): 10 mM),IRF Lucia reporter activity,RAW-Dual [1]; [4],1.69
same,IRF Lucia reporter activity,RAW-Dual [1]; agonist: LPS (TLR4) 0.1 ug/mL,3.04
Cc1oncc1C(=O)Nc1ccc(C(F)(F)F)cc1 (library stock concentration (final ~1000-fold dilution): 10 mM),IRF Lucia reporter activity,RAW-Dual [1]; [4],1.08
same,IRF Lucia reporter activity,RAW-Dual [1]; agonist: LPS (TLR4) 0.1 ug/mL,1.39
C/C(O)=C(\C#N)C(=O)Nc1ccc(C(F)(F)F)cc1,IRF Lucia reporter activity,RAW-Dual [2]; [6],1.97
CC1CCC2C(C)C(OC(=O)CCC(=O)O)OC3OC4(C)CCC1C32OO4 (configuration not stated) (library stock concentration (final ~1000-fold dilution): 10 mM),IRF Lucia reporter activity,RAW-Dual [1]; [4],0.638
same,IRF Lucia reporter activity,RAW-Dual [1]; agonist: LPS (TLR4) 0.1 ug/mL,0.706
CC1CCC2C(C)C(OC(=O)CCC(=O)O)OC3OC4(C)CCC1C32OO4 (configuration not stated),IRF Lucia reporter activity,RAW-Dual [2]; [6],0.737
